Assay results taken from paper PMC5540273 (PLoS ONE, 2017).

Test system: T1, p38-beta
T1 construct: gene MAPK11
Details: concentration: 1 μM, replicates: in singlicate; n = 1
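Further: KINOMEscan kinase panel screen.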

Point of comparison: `O=C(Nc1ccc2c(c1)OCO2)NC1CCN(c2ccnc(Nc3ccc(F)cc3)n2)C1` (centres unmarked) [GSK1379724], “%Inh” value 0%. Against it:
- COc1cc(Nc2nccc(N3CCC(NC(=O)Nc4cc(C)ccc4C)C3)n2)cc(OC)c1OC (centres unmarked) [GSK1379762] — the same, 0%
- COc1ccc(CNC(=O)NC2CCN(c3ccnc(Nc4cc(OC)c(OC)c(OC)c4)n3)C2)cc1 (centres unmarked) [GSK1379748] — the same, 0%
- O=S(=O)(c1ccc(-c2ccnc3[nH]ccc23)cc1)N1CCCC1 [GSK846226] — the same, 0%
- Cc1cccc(-c2nc(Nc3cccc(C(N)=O)c3)c3ccccc3n2)n1 [GW876019] — higher, 34%
- O=C(Nc1n[nH]c2cc(-c3cccc(F)c3F)ccc12)C1CC1 [SB-733894] — higher, 2%
- COc1ccc2nc(-c3cccc(C)n3)nc(Nc3ccncc3)c2c1 [GSK204919] — the same, 0%
- Cc1ccc(-c2cc(-c3c[nH]nc3-c3ccccn3)ccn2)cc1 [GW684088] — the same, 0%
- COc1ccccc1CNC(=O)c1cc(C(=O)c2ccccc2C)c[nH]1 [GSK364507] — the same, 0%
- O=c1cc(N2CCOCC2)nc2n(Cc3cccc(Cl)c3Cl)ccn12 [GSK2286295] — the same, 0%
- CCCc1ccc(S(=O)(=O)NC2CCN(c3ccnc(Nc4ccc(F)cc4)n3)C2)cc1 (centres unmarked) [GSK1379715] — the same, 0%
- Cc1cccc(-c2nc(Nc3ccncc3)c3ccccc3n2)n1 [GW855857] — higher, 1%
- COc1cc2ncnc(Nc3ccc4nc(-c5ccccc5)[nH]c4c3)c2cc1OC.Cl [GW282450] — the same, 0%
- COc1ccccc1-c1ccc2c(NC(=O)C3CC3)n[nH]c2n1 [SB-711239] — higher, 9%
- Cl.O=C(Nc1cccc(-c2nn3ncccc3c2-c2ccnc(Nc3cccnc3)n2)c1)c1c(F)cccc1F [GSK312879] — higher, 6%
- Nc1nc(-c2nccs2)c(-c2ccnc3ccccc23)s1 [GW693542] — the same, 0%
- CN(C)CCN(C)C(=O)c1cc(-c2ccncc2)c(-c2ccc(Cl)c(O)c2)o1.Cl.Cl [SB-710397] — the same, 0%
- Nc1ncnc2[nH]c(-c3ccccc3)nc12 [AH5015] — the same, 0%
- Cc1ccc(C(=O)Nc2ccc(Nc3ccnc4cc(-c5ccccn5)ccc34)cc2O)cc1.Cl [GW440146] — the same, 0%
- Cc1ccc(NC(=O)Nc2cccc(Cl)c2)cc1-c1ccc(C(=O)Nc2ccncc2)cc1 [GSK1398468] — higher, 3%
- CSc1nn2c(=O)cc(N3CCOCC3)nc2n1Cc1cccc(C(F)(F)F)c1C [GSK2363608] — the same, 0%
- Fc1cccc(COc2nnc(-c3ccc4c(c3)CCO4)o2)c1 — the same, 0%
- COc1cccc(-c2cc(-c3c[nH]nc3-c3ccccn3)ccn2)c1 [GW680338] — higher, 7%
- COc1cc2ncn(-c3cc(OCC4CCCO4)c(C(N)=O)s3)c2cc1OC (centres unmarked) [GSK204607] — the same, 0%
- CS(=O)(=O)c1ccc(-c2c(-c3ncn[nH]3)sc(N3CCOCC3)c2C#N)cc1 — higher, 11%
- Cl.NC(=O)c1cccc(Nc2nccc(Nc3ccc(Oc4cccc(Cl)c4)c(Cl)c3)n2)c1 [GW659008] — the same, 0%
- Cc1cccc(-c2cc(Nc3ccncc3)c3ccccc3n2)n1 [GSK223675] — the same, 0%
- CC1=C(C(=O)Nc2cc3cn[nH]c3cc2F)C(c2ccc(C(F)(F)F)cc2)CC(=O)N1 (centres unmarked) [GSK429286] — the same, 0%
- Cc1nnc(-c2ccc3occ(-c4ccc(S(C)=O)cc4)c3c2)[nH]1 (centres unmarked) — the same, 0%
- Cc1c(Cn2ccn3c(=O)cc(N4CCOCC4)nc23)cccc1C(F)(F)F [GSK2289044] — the same, 0%
- CC(C)(C)c1ccc(C(=O)Nc2cn3cc(-c4cccnc4)ccc3n2)cc1 — higher, 30%
- O=C(Nc1n[nH]c2nc(-c3nccs3)c(Br)cc12)C1CC1 [SB-742251] — the same, 0%
- Cc1csc(-c2nc(Nc3ccncc3)c3ccccc3n2)n1 [GW869640] — higher, 12%
- C[C@@H]1CCCCN1c1cc(-c2ccc3c(N)n[nH]c3c2)nc(N)n1 [GSK2258759] — the same, 0%
- Cc1cc(NCC(c2ccccc2)c2ccccc2)nc(NCc2ccc(C(F)(F)F)cc2)n1 [GW497681] — the same, 0%
